High-throughput results deposited in PubChem by several laboratories.
HSF1 activator: increases HSF-1 driven luciferase reporter signal. NIH3T3-HGL HSF-1 luciferase reporter, MG132, 8 h; 100% = twice DMSO control signal. activation, % at 9 µM. hit rate 1.7% among 300,000. AID 504408;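 active means mean replicate activation of at least 50% with a set share of replicates each reaching 50%; inconclusive means only one of those two conditions met; inactive means mean below 50% and too few replicates reaching it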;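 further: 0% = median of the neutral control wells and 100% = twice that signal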
TWEAK-Fn14 inh: TWEAK-Fn14 signaling inhibition; TWEAK-stimulated Fn14 reporter cells, luciferase luminescence, 8 h; hit rate 2% among 360,000; inhibition, % at 10 µM; in the data active means inhibition above about 50%
TROY NFkB inh: inhibitors of TROY-dependent NF-kB signaling; Q293 LMP1-TROYcd NF-kB luciferase reporter, 4 h; inhibition, % at 10 µM; hit rate 0.98% among 360,000;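 active means compounds whose plate-normalised and pattern-corrected inhibition of the luciferase reporter signal at the single screening dose is 50% or more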
LGR2 inh: blocks bursicon-induced cAMP signaling via Drosophila LGR2; HEK293 LGR2, CRE-luciferase, bursicon-stimulated, 4 h; inhibition, % at 9.99 µM; hit rate 0.35% among 380,000;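 active means drop in luminescence signal, shown as inhibition above about 50% in the replicate tests, limit read from the data, passing the limit was not always enough; inconclusive means probably only some replicates passing the limit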;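 further: agonist challenge used bursicon conditioned medium at about half maximal strength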
HSF1 inhib: HSF1 inhibition; NIH3T3-HGL HSE-luciferase, MG132-induced, luminescence 8 h; active compounds read low; activity change, negative = inhibition, % at 7.5 µM (by protocol); hit rate 0.77% among 300,000; AID 2098;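 active means more than half of replicate wells show activity change below -50%, luminescence cut by over half; inconclusive means some wells, but at most half, below -50%; inactive means no replicate well below -50%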;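 further: luciferase reports HSF-1 transcriptional activity via heat shock element; 0% = median of DMSO wells and -100% = zero luminescence signal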
EBV LMP1 NFkB: reduces LMP1-driven NF-kappaB luciferase signal | inhibition, % at 12.5 µM | hit rate 0.69% among 350,000 | LMP1-induced NF-kappaB luciferase reporter cells, luminescence; in the data active means inhibition above about 41%; inconclusive means no clear call, values can overlap the other calls;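 further: 0% = neutral control wells and 100% = reference inhibitor control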
* = called active by the depositor; ? = inconclusive; . = no result shown. The list is not random: actives were taken first. Their share in the collection is about 3.6%.

SMILES	HSF1 activator	TWEAK-Fn14 inh	TROY NFkB inh	LGR2 inh	HSF1 inhib	EBV LMP1 NFkB
Cc1noc(C)c1NC(=O)N(C)C[C@@H]1Oc2ccc(NS(C)(=O)=O)cc2CC(=O)N([C@@H](C)CO)C[C@@H]1C	.	.	.	1	.	.
S=C(c1ccc(-c2cccc(Cl)c2)o1)N1CCOCC1	49	-15	-52	-43	37	-44
O=[N+]([O-])c1cc(-c2nnc(-c3ccccc3)o2)ccc1Oc1ccc(Cl)cc1	40	-88	-64	-53	9	-11
CCCCCCN1C=CC(=C2C(=O)c3ccccc3C2=O)C=C1	-59	97*	82*	94*	?	53*
Cc1ccc(-n2nc(C(=O)NCc3ccc(C)o3)c3c4ccccc4n(C)c3c2=O)cc1	4	16	-2	.	5	49*
COc1cc(-c2coc3c(C(=O)NCc4ccc(OC)c(OC)c4)cccc23)ccc1O	.	95*	67*	45	.	.
Cn1c(/C=C/c2ccc(Br)cc2)c([N+](=O)[O-])c(=O)n(C)c1=O	29	63*	2	42	30	-1
Nc1nc(-c2ccc(NC(=O)c3ccco3)cc2)cs1	25	-10	-22	-1	9	76*
COc1ccc(CNC(=O)CSc2nnc3c(n2)[nH]c2ccc(OC)cc23)cc1	36	-24	-27	-15	1	-8
Cn1ncc2c(N3CCN(c4ccc(Cl)c(Cl)c4)CC3)ncnc21	2	85*	24	-2	-3	-407
CC(=O)NC[C@H]1[C@@H](c2ccc(C3=CCCCC3)cc2)[C@@H](CO)N1C(=O)C1CCC1	.	.	.	4	.	.
Cc1ccc(C(=O)NN=CC(=O)c2ccccc2)c(C)c1	.	65*	52*	70*	.	-35
C=C1C(=O)OC2CC1C(O)CC(C)=CCCC(C)=CC(O)CC2C (configuration not stated)	.	92*	37	.	.	-3
COc1ccc(/C=C/C(=O)Nc2cc(=O)n(C)c(=O)n2C)cc1	60*	0	-8	-21	27	3
C[C@@H]1CN([C@@H](C)CO)C(=O)c2cc(NS(C)(=O)=O)ccc2O[C@@H](C)CCCCO[C@H]1CN(C)C(=O)CCC(F)(F)F	.	.	.	0	.	.
COc1ccc(C(=O)c2ccc(Cl)c([N+](=O)[O-])c2)cc1	-27	20	23	6	-13	4
C[C@H](CO)N1C[C@H](C)[C@H](CN(C)Cc2cccc(C(F)(F)F)c2)OCc2ccccc2-c2ccccc2C1=O	.	.	.	-2	.	.
CCOc1ccc(-c2noc(CCC(=O)O)n2)cc1	-52	71*	30	-15	?	-1
CN(C)CC(=O)N[C@@H]1CC[C@H](CCNC(=O)C2CCCCC2)O[C@@H]1CO	.	.	.	-2	.	.
O=C(Cc1ccccn1)c1ccccc1	5	7	3	-6	2	-1
CC(C)Oc1ccccc1/C=N/Nc1ccccc1[N+](=O)[O-]	5	7	82*	-8	-9	-15
Cc1ccc(C(=O)NCC(C)NC(=O)c2ccc(C)c([N+](=O)[O-])c2)cc1[N+](=O)[O-] (configuration not stated)	88*	-7	15	0	51	4
Cc1csc2ncc(C(=O)NCc3ccco3)c(=O)n12	1	1	6	-4	-4	-3
CCCCN1C(=O)c2ccc(C(=O)Nc3cccc(C)c3C)cc2C1=O	3	-19	-40	.	7	-1
CCN(CC(=O)Nc1ccc(NC(C)=O)cc1)C(=O)CSCC(=O)Nc1ccc(C)cc1	1	-3	-5	-19	1	1
SMILES	HSF1 activator	TWEAK-Fn14 inh	TROY NFkB inh	LGR2 inh	HSF1 inhib	EBV LMP1 NFkB
CO[C@H]1CC[C@H]2CCN(C)C(=O)C[C@@H](c3ccccc3)CN(C)C(=O)c3cc(C#N)ccc3OC[C@H]1O2	.	.	.	2	.	.
O=C(Nc1cccc(Oc2ccc(C(=O)O)c(C(=O)O)c2)c1)c1ccc(-c2ccccc2)cc1	-17	30	-11	56*	-15	2
Brc1ccc(-c2nc(-c3ccncc3)no2)cc1	12	6	-63	-45	11	-8
CN(C)/C=N/NC(=O)c1ccc(Cl)cc1	3	7	5	8	-3	-3
Cc1c(CCC(=O)O)c(=O)oc2cc3oc4c(c3cc12)CCCC4	-33	51*	12	-52	-27	19
CCCc1c(C(=O)OCC)[nH]c2c1C(=O)CCC2	-4	3	-19	0	-2	0
O=c1o[nH]c(-c2ccccc2)c1-c1ccccc1	-67	-16	-5	-9	-60*	.
CN=c1scc(-c2ccc([N+](=O)[O-])cc2)n1/N=C/c1ccco1	34	0	-19	-57	20	-8
Cc1ccc(C)c(C2=NNC(=NCc3ccccc3)SC2)c1	0	12	-6	-12	-1	10
COC(=O)C1=C(O)/C(=C\c2ccc(CNC(=O)C(=O)Nc3ccc(C)cc3)o2)N=C1C	4	-1	-14	.	-6	-13
Clc1ccc(-c2cn3c(n2)-c2ccccc2C3)cc1Cl	53*	42	-15	20	18	-98
COc1ccc(S(=O)(=O)N(CCCN2CCCC2=O)Cc2cc3cc(C)c(C)cc3[nH]c2=O)cc1	29	94*	14	.	11	-4
Cc1csc(NC(=O)/C=C/c2ccco2)n1	57*	13	-39	-68	24	-14
C[C@H](CO)N1C[C@H](C)[C@@H](CN(C)CC2CC2)Oc2ccc(NC(=O)Nc3ccc(F)cc3)cc2CC1=O	.	.	.	0	.	.
c1coc(-c2nc(-c3ccco3)c(-c3ccco3)nc2-c2ccco2)c1	2	81*	4	15	0	-4
Cc1ccc(C(C2=C(O)CC(C)(C)CC2=O)C2C(=O)CC(C)(C)CC2=O)s1 (configuration not stated)	-3	-16	8	.	4	-3
COc1ccc(/C=C/C(O)=C2/C(=O)N(C)C3(C)CC2c2ccccc2O3)cc1 (configuration not stated)	65*	28	-14	.	22	1
CCC(=O)N1CC(=O)N2[C@H](CO)[C@H](c3ccc(-c4cccnc4)cc3)[C@@H]2C1	.	.	.	-18	.	.
C=CCc1cccc(/C=C/c2cc(=O)c3ccccc3[nH]2)c1O	55*	26	30	-35	25	-5
CC(=O)N1CCc2cc(S(=O)(=O)NC(CC(C)C)C(=O)Nc3ccc4c(c3)OCCO4)ccc21 (configuration not stated)	.	57*	8	.	.	-41
Cc1ccc(-n2nc3ccc(N)cc3n2)c(C)c1	-18	87*	-9	-51	-2	9
Cc1ccc2nc(-c3ccc4c(c3)OCCO4)cn2c1	-2	101*	78*	91*	-6	85*
CC1(C)CC(NS(=O)(=O)c2ccc(F)cc2)CC(C)(C)N1	-5	3	13	-12	-12	43*
O=C(N/N=C/c1ccc(-c2cccc(C(F)(F)F)c2)o1)c1ccccc1O	13	12	10	27	-14	18
COc1ccccc1NC(=O)N[C@@H]1C=C[C@@H](CC(=O)NCc2ccc(Cl)c(Cl)c2)O[C@@H]1CO	.	.	.	7	.	.
